Values joined by “and” are separate entries in the source; they are usually repeats but may differ in a detail not shown here. Equal entries are not always repeated. The whole screen tested about 16,000 compounds, of which about 2,600 (16%) were called active. Not shown: some 20% with an inconclusive outcome. Only a sample is shown. Values without a mark were called inactive. Calls follow the shape of the dose curve; as a rule, active = well fitted curve in the direction sought with a large enough effect; inconclusive = small, poorly fitted or top-dose-only effect, or effect the other way; inactive = no such curve, though single readings can be large or run the other way.
These compounds were tested against Cytochrome P450 2D6 (Homo sapiens) (UniProt P10635) (assay: Cytochrome panel assay with activity outcomes). Conditions: recombinant CYP, pro-luciferin dealkylation, luminescence, p450-cyp2d6; series mostly up to 57.1 µM; activity, negative = inhibition: at the top concentration.
% is scaled to controls: 0 for no effect and ±100 for the full control effect.

Chain of Cytochrome P450 2D6 (Homo sapiens) (P10635 whole entry, looked up): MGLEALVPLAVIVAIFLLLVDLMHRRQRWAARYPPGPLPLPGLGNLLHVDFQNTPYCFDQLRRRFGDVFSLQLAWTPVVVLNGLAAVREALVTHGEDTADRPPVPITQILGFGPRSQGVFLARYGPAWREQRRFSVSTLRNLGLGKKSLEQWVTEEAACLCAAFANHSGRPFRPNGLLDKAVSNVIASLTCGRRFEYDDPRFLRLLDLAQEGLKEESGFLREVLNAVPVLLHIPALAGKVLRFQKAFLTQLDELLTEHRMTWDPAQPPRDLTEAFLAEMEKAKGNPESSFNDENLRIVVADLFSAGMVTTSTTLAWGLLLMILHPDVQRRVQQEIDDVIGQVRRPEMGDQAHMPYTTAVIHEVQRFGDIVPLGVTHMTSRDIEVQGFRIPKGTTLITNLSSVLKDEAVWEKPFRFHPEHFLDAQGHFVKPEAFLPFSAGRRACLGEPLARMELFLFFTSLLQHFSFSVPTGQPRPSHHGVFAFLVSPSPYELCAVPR

Compound | activity, negative = inhibition | AC50
COc1ccc(C2/C(=C(/O)c3ccccc3)C(=O)C(=O)N2CC(C)O)c(OC)c1 (stereo not given) | 1.5% | 
COc1ccccc1CNc1nc(-c2ccc3c(c2)OCO3)nc2ccccc12 |  | 10 µM (active)
C[C@@H](CCC(=O)O)C(=O)O | 1.74% [at 11.4 µM] | 
O=C(N/C(=C\c1cccnc1)C(=O)N1CCOCC1)c1cccc(Br)c1 |  | inactive
O=c1[nH]c(=O)n([C@@H]2C[C@H](O)[C@H](CO)O2)cc1I | 3.14% [at 25.6 µM] | 
O=[N+]([O-])c1ccc(Cl)c(-c2ccc(/C=N/c3c(-c4ccco4)nc4ccccn34)o2)c1 | 1.14% | 
O=C(Nc1nnc(C2CC2)s1)c1cc(S(=O)(=O)N2CCN(c3ccccc3)CC2)ccc1Cl | 28% | 
O=C(Nc1ccc2c(c1)Cc1ccccc1-2)[C@@H]1[C@H](C(=O)O)[C@]2(Cl)C(Cl)=C(Cl)[C@@]1(Cl)C2(Cl)Cl | -10.2% [at 11.4 µM] | 
CCN(CC)CCC[C@H](C)Nc1c2ccc(Cl)cc2nc2ccc(OC)cc12 |  | 200 nM (active) and 126 nM (active)
Cc1cc(Cl)ccc1NC(=O)CN1CCC(C(O)(c2ccccc2)c2ccccc2)CC1 |  | 14.1 µM (active)
C#CCCCO/N=C1/[C@H]2O[C@@H]2[C@@H](O)[C@H]2[C@H]1CCn1c(=O)n(Cc3cc4c(cc3Cl)OCO4)c(=O)n12 | -0.473% [at 11.4 µM] | 
COc1ccc(NC(=O)COC(=O)c2c(-c3ccccc3)noc2C)cc1 | -25.8% | 
O=C(NCCCN1CCN(Cc2ccccc2)CC1)C1CCN(S(=O)(=O)N2CCCC2)CC1 |  | 3.98 µM (active)
C=CCOC(=O)C1=C(C)NC(SCC(=O)OCC)=C(C#N)C1c1ccc(C)cc1 (stereo not given) |  | 14.1 µM (active)
CCNc1ncc2ncc(=O)n(C3CC3)c2n1 | -4.43% | 
CS(=O)(=O)c1ccc(/C=N\NC(N)=S)cc1 | 9.53% [at 11.4 µM] | 
Cc1[nH]c(=O)c(C(=O)/C=C/c2ccccc2F)c2c1CCCC2 | -24.7% | 
Cc1ccc(C(=O)C(OC(=O)CNS(=O)(=O)c2ccccc2)c2ccccc2)cc1 (stereo not given) | 15.4% | 
CC/C=C\CC[C@H](OC(=O)c1ccc(Br)cc1)C1=CCCCC1=O | -1.66% [at 11.4 µM] | 
CC(C)Oc1ccc(CNC(=O)CC(c2ccccc2)c2cc(Cl)ccc2O)cc1 (stereo not given) |  | 14.1 µM (active)
Cc1cc(C)c(C#N)c(OCC(=O)c2ccc(Br)cc2)n1 | -21.2% | 
NC(N)=N/N=C(\c1ccc(Cl)cc1)C1CC1 | 1.81% [at 11.4 µM] | 
O=C1C2=CC[C@H]3C(=O)N(c4cccc(Oc5ccccc5)c4)C(=O)[C@@H]3[C@@H]2[C@H](O)[C@@H]2O[C@H]12 | 1.91% [at 11.4 µM] | 
CCn1ccnc1C[C@@H]1COc2ccccc2O1 |  | 1.58 µM (active)

Compound | activity, negative = inhibition | AC50
CCCc1nc2sc3ccccc3c(=O)c2c(=O)n1CCOC | 12.1% | 
O=C(NCc1ccccc1)c1sc(=S)n2c1[nH]c(=O)c1ccccc12 | -20.8% | 
COc1ccc(-n2c(CNC(=O)c3ccc(S(=O)(=O)N4CCCC4)cc3)n[nH]c2=S)cc1 | -4.46% | 
CCOC(=O)c1nc(N)sc1C(=O)OCC | 17.3% | 
CC(C)[C@@H]1[C@H]2CC[C@H](C2)[C@H]1N | 3.78% | 
COc1cc(OC)c(C2C(C(=O)Nc3ccc(C)cc3C)=C(C)Nc3ncnn32)cc1OC (stereo not given) | -0.18% | 
Cc1cccc(C)c1NC(=O)c1cc2c(=O)c3ccccc3oc2nc1C(F)(F)F | 27.2% | 
c1ccc2c(CSCc3cccc4ccccc34)cccc2c1 | 9.11% [at 11.4 µM] | 
Cc1ccc(C(CC(=O)c2ccco2)SCCO)cc1 (stereo not given) | -20.1% | 
COC(=O)[C@H](CCSC)NC(=O)C/C=C\[C@@H](C)[C@@H](CO)OC | 8.79% [at 11.4 µM] | 
Cc1nnc(NC(=O)CCC(=O)NCc2cccs2)s1 | -29.9% | 
COc1cccc(Nc2ncc3ncc(=O)n(C4CC4)c3n2)c1 | -7.19% | 
COc1ccccc1CNc1ncncc1-c1ccc2c(c1)OCO2 |  | 2.51 µM (active)
CCc1cccc(C)c1NC(=O)CSc1nc2ccc(N3C(=O)c4ccccc4C3=O)cc2s1 | 7.32% | 
Cc1nnsc1SC(C)C(=O)O (stereo not given) | -11% | 
CCOC(=O)COc1c(OC)cc(Cl)cc1C1Nc2ccccc2C(=O)N1c1ccc(F)cc1 (stereo not given) | -14.9% | 
Clc1ccc2c(N3CCC(CCC4CCN(c5ncnc6cc(Cl)ccc56)CC4)CC3)ncnc2c1 |  | 0.794 µM (active)
CC(=O)c1sc(NC(=O)C(C)C)nc1C | 1.86% | 
COC(=O)[C@H]1C[C@@H]1[C@H](NC(=O)c1cnccn1)c1ccccc1 | -5.05% | 
O=C(O)CS(=O)c1ccc2c3c(cccc13)C(=O)c1ccccc1-2 (stereo not given) | 21.8% [at 11.4 µM] | 
COc1ccccc1CNCC(O)(c1ccc(Cl)cc1)c1ccc(Cl)cc1 |  | 0.316 µM (active)
Cc1cnc(CNc2ncnc3ccc(-c4ccccc4Cl)cc23)cn1 |  | 15.8 µM (active)
Cc1cc2nnc(SCC(=O)OC(C)C)n2c2ccccc12 | -7.14% | 
COc1cccc(N(CC(=O)Nc2cccc(C(C)=O)c2)S(C)(=O)=O)c1 |  | 0.141 µM (active)

Compound | activity, negative = inhibition | AC50
O=C(CC(=O)NN=C1CCCC1)NCCc1ccccc1 | 12.2% | 
Cc1nc(NC(=O)c2ccco2)sc1-c1csc(Nc2ccc(Cl)cc2Cl)n1 | -25.3% | 
CN(C)C(=O)c1ccc(-c2cncnc2NC2CCNCC2)cc1 | -15.4% | 
Cn1c(=O)c2c(nc(C(=N)SCC(=O)O)n2C)n(C)c1=O | 1.35% [at 11.4 µM] | 
O=C(c1cc(C(F)(F)F)cc(C(F)(F)F)c1)N1CCC2(CC1)CN(Cc1ccncc1)C2 | -19% | 
COCCNc1ncnc2ccc(-c3ccccc3CN(C)C)cc12 |  | 15.8 µM (active)
O=c1c2ccc([N+](=O)[O-])c3cccc(c32)c2nc3ccccc3n12 | -14.8% | 
COCCn1c(=O)c(-c2cccs2)nc2cnc(N3CCNCC3)nc21 | -12.6% | 
CN(C)CCNc1ccccn1 | -15.2% [at 11.4 µM] | 
O=C(Nc1ccccc1)N1CCC2(CC1)CCN(C(=O)c1csnn1)CC2 | -11.4% | 
COc1cnc(-c2ccccn2)nc1Oc1ccc(Cl)c2ccccc12 | -13.3% | 
COc1ccccc1OCCCOc1ccc([N+](=O)[O-])cc1Cl |  | 11.2 µM (active)
COc1ccc(-c2cc(C(=O)O)c3c(C)nn(-c4ccccn4)c3n2)cc1 | 2.51% | 
CC(C)(C)c1ccc(-c2c(C#N)c(N)nc3c2CCCC3)s1 | -10.7% | 
COc1ccc2[nH]cc(CCNc3ncnc4ccc(-c5ccccc5CN(C)C)cc34)c2c1 |  | 10 µM (active)
Cc1ccnc(NCn2nnc3ccccc32)c1 | -14.9% | 
C=C(Br)CN(C)CC(=C)Br | 9.77% [at 11.4 µM] | 
CC(C)Cn1c(N)c(C(=O)CSc2ccc3c(c2)OCCO3)c(=O)n(C)c1=O | -14.7% | 
COc1ccc(-c2[nH]c(-c3ccc(C(=O)O)cc3)nc2-c2ccccc2)cc1 | -3.85% | 
COCCn1c(=O)c(-c2ccc(Cl)cc2)nc2cnc(N3CCOCC3)nc21 | 3.63% | 
CC(C)(C=O)Cc1cc(C(C)(C)C)c(O)c(C(C)(C)C)c1 |  | 25.1 µM (active)
COc1cc(CN2CCN(C(=O)CC(C)C)CC2)cc(OC)c1OC | -10.3% | 
OC(COCC1COc2ccccc2O1)CN1CCN(c2ccccc2F)CC1 (stereo not given) |  | 2.24 µM (active)
OCCCN=C1CCCCC1 | -10.2% [at 11.4 µM] | 

Compound | activity, negative = inhibition | AC50
COc1ccc(S(=O)(=O)N2CCC(N3CCCCC3)CC2)cc1 |  | 0.316 µM (active)
O=C(Nc1cccn(Cc2c(Cl)cccc2Cl)c1=O)c1ccc(Cl)cc1Cl | 12% | 
Cc1ccc(Oc2nc(-c3ccccc3)ncc2S(C)(=O)=O)cc1 | -12.2% | 
COc1cccc(-c2cncnc2-n2ccnc2)c1 |  | 12.6 µM (active)
CN(C)CC(O)COc1cccc(OCC(O)CN(C)C)c1 (stereo not given) | -5.6% | 
CCOC(=O)C1=C(CSc2nc3ccccc3s2)NC(=O)NC1c1cccc([N+](=O)[O-])c1 (stereo not given) | -18.2% | 
COC(=O)CSc1cc(C(F)(F)F)nc(-c2ccccn2)n1 | 6.24% | 
COc1ccccc1CN1CCC2(CC1)CCN(C(=O)c1c(C)noc1C)CC2 |  | 7.94 µM (active)
CCNC(=O)NC1(C(=O)Nc2ccc3c(c2)OCCO3)CCCCC1 | 6.31% | 
Nc1nnc(CC(=O)N/N=C/c2cccc([N+](=O)[O-])c2)s1 | -21.2% | 
OC[C@@H]1O[C@@H](N2CCN([C@@H]3O[C@@H](CO)[C@@H](O)[C@H](O)[C@H]3O)CC2)[C@@H](O)[C@H](O)[C@H]1O | -3.98% [at 11.4 µM] | 
CC(C)CCN1CC(C(=O)N2CCN(c3ccc(F)cc3)CC2)CC1=O (stereo not given) | -1.61% | 
O=S1(=O)OC(c2ccc(O)cc2)(c2ccc(O)cc2)c2ccccc21 | 12.2% [at 11.4 µM] | 
O=S(=O)(N/N=C/c1ccc2c(c1)OCCO2)c1ccc(Cl)cc1 | -9.99% | 
Cc1ccc(NC(=O)c2ccc(CSc3nnc(-c4ccncc4)n3C)cc2)cc1 | 15.4% | 
CCC(=O)c1ccc2c(c1)N(CCCN(C)C)c1ccccc1S2 |  | 2 µM (active)
CC(C)NC(=O)N1CCN(c2ccncc2S(=O)(=O)N2CCOCC2)CC1 | 1.71% | 
COc1cccc(Cn2c(=O)cnc3cnc(OC)nc32)c1 | -20.5% | 
CSc1nc2cc(S(=O)(=O)N3CCCCC3)ccc2s1 | 11.3% [at 11.4 µM] | 
CO[C@H]1COC(=O)[C@@H](CCSC)NC(=O)C/C=C\[C@@H](C)[C@H](OC)COC(=O)[C@@H](OCc2ccccc2)/C=C\[C@@H]1C | -4.06% [at 11.4 µM] | 
O=C(O)C[n+]1ccccc1 | -8.09% [at 11.4 µM] | 
Cc1ccc(C(=O)COC(=O)c2ccccc2N2C(=O)C3C4CCC(C4)C3C2=O)cc1C (stereo not given) | -11.3% | 
C[C@](N)(C(=O)O)c1ccc(-c2nn[nH]n2)cc1 | -0.522% | 

Source: PubChem BioAssay AID1851 (National Center for Advancing Translational Sciences (NCATS), 2009)
